# Key:
# Assay in all cases: PBM binding z-score (relative to random genomic background probes); higher = stronger binding; sequences stand for … in GC…GCGATTGACAGCGTAGAATGAAGG
# [1] = system: FXR:RXRa (NR concentration 270 nM, RXRa partner concentration 90 nM)
# In short: (§1)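 Binding buffer was PBS pH 7.4 with 2% milk, 0.02% Triton X-100, 1 mM DTT, 0.2 mg/mL BSA and 0.4 mg/ml salmon testes DNA. In it, ligand-free nuclear receptor dimers were incubated 1 h on custom Agilent 4×180K protein-binding microarrays carrying double-stranded probes. Antibodies against each partner (one per run) detected binding, and z-scores were calculated against random background probes after regression normalization of scanned fluorescence.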
# [2] = system: LXRa:RXRa (NR concentration 270 nM, RXRa partner concentration 90 nM)
# In short: as §1
# [3] = system: LXRa homodimer (NR concentration 270 nM)
# In short: as §1
# [4] = system: LXRb:RXRa (NR concentration 270 nM, RXRa partner concentration 90 nM)
# In short: as §1
# [5] = system: LXRb homodimer (NR concentration 270 nM)
# In short: as §1
# [6] = system: PPARa:RXRa (NR concentration 270 nM, RXRa partner concentration 90 nM)
# In short: as §1
# [7] = system: PPARg:RXRa (NR concentration 180 nM, RXRa partner concentration 90 nM)
# In short: as §1
# [8] = system: PPARg:RXRa 270nM:90nM, anti-RXR (NR concentration 270 nM, RXRa partner concentration 90 nM)
# In short: as §1
# [9] = system: PPARg:RXRa 30nM:10nM, anti-RXR (NR concentration 30 nM, RXRa partner concentration 10 nM)
# In short: as §1
# [10] = system: PPARg:RXRa 90nM:30nM, anti-RXR (NR concentration 90 nM, RXRa partner concentration 30 nM)
# In short: as §1
# [11] = system: PPARg:RXRa DBDmut IVT, anti-RXR (DBD mutation: RXRa K156A/R161A, NR concentration 270 nM, RXRa partner concentration 90 nM)
# In short: as §1
# [12] = system: PPARg:RXRa IVT, anti-PPARg (NR concentration 270 nM, RXRa partner concentration 90 nM)
# In short: as §1
# [13] = system: PPARg DBDmut:RXRa IVT, anti-PPARg (DBD mutation: PPARg1 K132A/R137A, NR concentration 270 nM, RXRa partner concentration 90 nM)
# In short: as §1
# [14] = system: PPARg DBDmut IVT, anti-PPARg (DBD mutation: PPARg1 K132A/R137A, NR concentration 270 nM)
# In short: as §1
# [15] = system: PPARg homodimer (NR concentration 180 nM)
# In short: as §1
# [16] = system: PXR:RXRa (NR concentration 270 nM, RXRa partner concentration 90 nM)
# In short: as §1
# [17] = system: PXR homodimer (NR concentration 270 nM)
# In short: as §1
# [18] = system: RARa:RXR (NR concentration 270 nM, RXRa partner concentration 90 nM)
# In short: as §1
# [19] = system: RARa homodimer (NR concentration 270 nM)
# In short: as §1
# [20] = system: RARb:RXRa (NR concentration 270 nM, RXRa partner concentration 90 nM)
# In short: as §1
Sequence,PBM binding z-score [1],PBM binding z-score [2],PBM binding z-score [3],PBM binding z-score [4],PBM binding z-score [5],PBM binding z-score [6],PBM binding z-score [7],PBM binding z-score [8],PBM binding z-score [9],PBM binding z-score [10],PBM binding z-score [11],PBM binding z-score [12],PBM binding z-score [13],PBM binding z-score [14],PBM binding z-score [15],PBM binding z-score [16],PBM binding z-score [17],PBM binding z-score [18],PBM binding z-score [19],PBM binding z-score [20]
TCTATTAGTTGACTAGGGCAACCGAAACAGCGGA,0.843,0.805,-0.0763,0.429,0.447,1.45,0.971,2.37,3.68,3.07,3.04,3.38,0.37,0.987,1,0.491,0.269,0.566,0.68,0.994
TCATTTAGGTAAATGCTAGGTGAAAGTCCGATCT,0.568,0.673,0.0938,0.395,0.604,1.41,0.312,1.97,3.57,2.65,3.13,2.44,1.71,1.17,0.343,0.445,-0.0267,0.799,0.628,0.562
TAGCCCAGGTCATTCAGGGGCCAGTATAGAAAGC,5.03,4.14,0.808,2.98,0.952,3.9,2.2,2.46,0.688,1.57,0.643,2.16,-0.0273,0.498,2.32,3.28,0.378,3.94,0.0689,3.67
CGTCTAAGGTCAGAGAGGTCAGTGAATGCCGAGT,6.73,5.75,3.47,5.03,0.521,5.48,4.02,5.03,1.38,3.5,3.8,3.69,0.924,-0.453,4.52,6.51,12,5.99,1.28,5.56
GCCAGTTGGTCAGTAAAAGGTCACACACCGGTCG,3.07,4.03,4.4,3.89,-0.0245,4.36,2.75,4.34,1.84,3.62,0.399,2.44,0.21,0.231,3.78,5.1,1.14,5.76,1.88,4.14
TCATATAGGTGAATGCTAGGTGAAAGTCCGATCT,1.13,0.917,-0.0779,0.789,-0.221,2.55,2.75,3.13,3.54,3.07,6.19,5.78,1.9,1.82,1.06,0.532,-0.173,1.33,0.882,1.22
TCAGACATGTGAAGGTAACTCAGGTACGCAGTCG,0.329,1.23,-0.167,0.691,-0.43,0.662,0.745,1.37,3.48,2.63,1.82,-0.0574,0.0996,0.0128,-0.0995,0.383,-0.196,0.493,0.114,0.199

# Reference: the supplement of paper PMC6555819
